Results: ChEMBL document CHEMBL1961873, “Compounds: GSK PKIS; Assays: Nanosyn kinase panel” (2012)
Values joined by “and” are separate entries in the source; they are usually repeats but may differ in a detail not shown here. Identical values can stand only once.

What was measured:
[1] = test system: Epidermal growth factor receptor (Homo sapiens), P00533 [T790M]; details: at 1 µM
[2] = test system: Epidermal growth factor receptor (Homo sapiens), P00533 [L858R,T790M]; details: at 0.1 µM
[3] = test system: Epidermal growth factor receptor (Homo sapiens), P00533 [L858R,T790M]; details: at 1 µM
[4] = target: Ephrin type-A receptor 2 (Homo sapiens) (UniProt P29317); details: at 0.1 µM
Ephrin type-A receptor 2 (Homo sapiens), sequence (P29317 whole entry): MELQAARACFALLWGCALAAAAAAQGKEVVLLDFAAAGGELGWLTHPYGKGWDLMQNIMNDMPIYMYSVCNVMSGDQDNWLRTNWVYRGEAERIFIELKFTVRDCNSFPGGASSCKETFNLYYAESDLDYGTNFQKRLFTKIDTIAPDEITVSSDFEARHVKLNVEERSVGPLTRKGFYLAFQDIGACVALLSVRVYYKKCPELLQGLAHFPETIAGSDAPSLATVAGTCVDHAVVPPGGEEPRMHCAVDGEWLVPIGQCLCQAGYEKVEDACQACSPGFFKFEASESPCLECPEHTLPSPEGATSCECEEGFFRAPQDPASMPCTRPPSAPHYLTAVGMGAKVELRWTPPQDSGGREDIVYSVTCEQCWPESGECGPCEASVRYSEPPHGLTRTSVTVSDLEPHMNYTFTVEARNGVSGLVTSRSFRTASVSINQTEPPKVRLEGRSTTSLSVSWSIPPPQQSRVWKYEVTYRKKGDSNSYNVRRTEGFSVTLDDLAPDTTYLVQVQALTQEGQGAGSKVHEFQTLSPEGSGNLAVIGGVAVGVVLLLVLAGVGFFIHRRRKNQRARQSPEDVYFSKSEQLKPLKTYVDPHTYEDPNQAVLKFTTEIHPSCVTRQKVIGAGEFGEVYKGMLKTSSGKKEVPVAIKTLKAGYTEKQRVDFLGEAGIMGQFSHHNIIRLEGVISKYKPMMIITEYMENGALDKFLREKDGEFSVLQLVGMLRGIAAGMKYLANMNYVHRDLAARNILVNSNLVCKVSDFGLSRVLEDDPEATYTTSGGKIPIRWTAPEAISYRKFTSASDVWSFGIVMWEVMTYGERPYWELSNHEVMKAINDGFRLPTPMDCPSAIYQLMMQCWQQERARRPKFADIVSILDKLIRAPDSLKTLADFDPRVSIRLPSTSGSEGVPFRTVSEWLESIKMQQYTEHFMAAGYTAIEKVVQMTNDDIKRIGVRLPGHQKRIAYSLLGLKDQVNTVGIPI

[5] = target: Ephrin type-A receptor 2 (Homo sapiens) (UniProt P29317); details: at 1 µM
[6] = target: T1, Ephrin type-A receptor 3 (Homo sapiens) (UniProt P29320); details: at 0.1 µM
T1 sequence (whole entry): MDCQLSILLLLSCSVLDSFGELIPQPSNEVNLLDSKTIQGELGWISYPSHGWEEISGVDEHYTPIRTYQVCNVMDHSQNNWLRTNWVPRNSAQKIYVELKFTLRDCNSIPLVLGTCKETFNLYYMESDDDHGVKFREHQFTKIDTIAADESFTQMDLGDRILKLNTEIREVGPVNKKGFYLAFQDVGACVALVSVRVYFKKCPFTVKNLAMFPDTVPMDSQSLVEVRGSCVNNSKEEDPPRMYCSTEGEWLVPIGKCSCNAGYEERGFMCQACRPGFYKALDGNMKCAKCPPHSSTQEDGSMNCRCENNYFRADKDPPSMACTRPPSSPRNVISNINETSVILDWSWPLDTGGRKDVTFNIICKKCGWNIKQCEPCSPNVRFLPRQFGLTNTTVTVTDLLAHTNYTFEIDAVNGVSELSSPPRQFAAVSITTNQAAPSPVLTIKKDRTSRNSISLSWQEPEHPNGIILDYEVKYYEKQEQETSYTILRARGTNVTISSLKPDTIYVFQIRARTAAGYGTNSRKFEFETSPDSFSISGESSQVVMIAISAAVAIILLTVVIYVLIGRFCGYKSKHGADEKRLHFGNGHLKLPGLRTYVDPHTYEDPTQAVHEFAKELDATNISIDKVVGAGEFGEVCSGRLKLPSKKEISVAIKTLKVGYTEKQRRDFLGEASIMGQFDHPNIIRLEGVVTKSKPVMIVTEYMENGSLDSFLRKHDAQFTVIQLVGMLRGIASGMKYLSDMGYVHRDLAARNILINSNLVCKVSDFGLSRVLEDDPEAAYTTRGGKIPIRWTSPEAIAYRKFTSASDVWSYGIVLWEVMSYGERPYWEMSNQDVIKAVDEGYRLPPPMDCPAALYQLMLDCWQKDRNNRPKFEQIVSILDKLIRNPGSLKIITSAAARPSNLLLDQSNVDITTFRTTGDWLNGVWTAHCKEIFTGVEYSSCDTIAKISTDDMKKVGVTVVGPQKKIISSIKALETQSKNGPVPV

[7] = target: T1, Ephrin type-A receptor 3 (Homo sapiens); details: at 1 µM
[8] = target: Ephrin type-A receptor 4 (Homo sapiens) (UniProt P54764); details: at 0.1 µM
[9] = target: Ephrin type-A receptor 4 (Homo sapiens) (UniProt P54764); details: at 1 µM
[10] = target: T2, Ephrin type-B receptor 2 (Homo sapiens) (UniProt P29323); details: at 0.1 µM
T2 sequence (whole entry): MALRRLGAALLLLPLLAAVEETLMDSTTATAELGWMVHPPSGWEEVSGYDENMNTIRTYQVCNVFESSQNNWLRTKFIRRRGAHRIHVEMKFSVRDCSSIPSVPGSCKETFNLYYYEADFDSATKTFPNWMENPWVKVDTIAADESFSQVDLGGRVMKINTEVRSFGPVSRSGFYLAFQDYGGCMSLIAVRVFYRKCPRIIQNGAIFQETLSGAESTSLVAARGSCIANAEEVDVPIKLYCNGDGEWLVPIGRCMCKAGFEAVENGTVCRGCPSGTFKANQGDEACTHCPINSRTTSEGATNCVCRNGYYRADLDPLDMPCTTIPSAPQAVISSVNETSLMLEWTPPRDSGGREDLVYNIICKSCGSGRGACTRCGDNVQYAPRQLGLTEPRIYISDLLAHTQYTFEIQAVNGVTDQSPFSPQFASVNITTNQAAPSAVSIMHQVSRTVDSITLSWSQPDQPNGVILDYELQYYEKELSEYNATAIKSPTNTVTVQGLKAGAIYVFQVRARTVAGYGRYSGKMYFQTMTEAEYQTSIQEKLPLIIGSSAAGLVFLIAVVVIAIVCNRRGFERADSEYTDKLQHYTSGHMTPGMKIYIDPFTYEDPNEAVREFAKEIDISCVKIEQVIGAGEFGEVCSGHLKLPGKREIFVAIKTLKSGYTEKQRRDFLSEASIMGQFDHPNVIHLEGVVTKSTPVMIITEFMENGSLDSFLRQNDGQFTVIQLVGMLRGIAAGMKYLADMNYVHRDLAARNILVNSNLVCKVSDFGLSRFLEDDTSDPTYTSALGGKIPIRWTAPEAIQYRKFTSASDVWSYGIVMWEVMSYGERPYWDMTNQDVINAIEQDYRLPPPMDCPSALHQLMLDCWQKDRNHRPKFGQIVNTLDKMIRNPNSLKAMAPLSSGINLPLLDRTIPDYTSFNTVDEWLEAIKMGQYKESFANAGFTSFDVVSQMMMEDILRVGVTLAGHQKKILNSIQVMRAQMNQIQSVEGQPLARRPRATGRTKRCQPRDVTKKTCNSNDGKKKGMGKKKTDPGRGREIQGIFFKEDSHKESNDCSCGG

[11] = target: T2, Ephrin type-B receptor 2 (Homo sapiens); details: at 1 µM
[12] = target: T3, Ephrin type-B receptor 3 (Homo sapiens) (UniProt P54753); details: at 0.1 µM
T3 sequence (whole entry): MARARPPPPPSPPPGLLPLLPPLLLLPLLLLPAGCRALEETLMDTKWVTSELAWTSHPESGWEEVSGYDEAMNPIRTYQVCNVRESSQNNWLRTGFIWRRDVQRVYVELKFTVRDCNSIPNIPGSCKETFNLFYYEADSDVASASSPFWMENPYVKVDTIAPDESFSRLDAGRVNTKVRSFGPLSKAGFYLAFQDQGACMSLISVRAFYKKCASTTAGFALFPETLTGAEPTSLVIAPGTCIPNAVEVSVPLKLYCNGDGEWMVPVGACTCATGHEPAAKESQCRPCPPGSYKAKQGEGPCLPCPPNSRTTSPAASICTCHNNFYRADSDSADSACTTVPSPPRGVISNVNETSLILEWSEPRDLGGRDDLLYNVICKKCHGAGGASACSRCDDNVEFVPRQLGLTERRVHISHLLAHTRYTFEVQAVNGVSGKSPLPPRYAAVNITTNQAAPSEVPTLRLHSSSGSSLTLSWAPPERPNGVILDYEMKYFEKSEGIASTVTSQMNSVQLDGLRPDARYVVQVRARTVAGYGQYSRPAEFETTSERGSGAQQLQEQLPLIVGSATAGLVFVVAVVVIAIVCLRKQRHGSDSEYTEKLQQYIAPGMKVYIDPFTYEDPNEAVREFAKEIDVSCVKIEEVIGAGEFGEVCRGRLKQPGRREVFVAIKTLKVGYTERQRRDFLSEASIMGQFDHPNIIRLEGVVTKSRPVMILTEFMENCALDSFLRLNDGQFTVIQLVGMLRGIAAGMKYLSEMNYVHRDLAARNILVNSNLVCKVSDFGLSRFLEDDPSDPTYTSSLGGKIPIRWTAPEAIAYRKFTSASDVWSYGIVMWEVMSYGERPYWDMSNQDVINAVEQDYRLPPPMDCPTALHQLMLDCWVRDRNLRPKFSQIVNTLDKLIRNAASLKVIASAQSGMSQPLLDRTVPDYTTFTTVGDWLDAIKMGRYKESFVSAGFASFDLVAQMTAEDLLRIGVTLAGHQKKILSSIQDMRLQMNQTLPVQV

[13] = target: T3, Ephrin type-B receptor 3 (Homo sapiens); details: at 1 µM
[14] = target: T4, Ephrin type-B receptor 4 (Homo sapiens) (UniProt P54760); details: at 0.1 µM
T4 sequence (whole entry): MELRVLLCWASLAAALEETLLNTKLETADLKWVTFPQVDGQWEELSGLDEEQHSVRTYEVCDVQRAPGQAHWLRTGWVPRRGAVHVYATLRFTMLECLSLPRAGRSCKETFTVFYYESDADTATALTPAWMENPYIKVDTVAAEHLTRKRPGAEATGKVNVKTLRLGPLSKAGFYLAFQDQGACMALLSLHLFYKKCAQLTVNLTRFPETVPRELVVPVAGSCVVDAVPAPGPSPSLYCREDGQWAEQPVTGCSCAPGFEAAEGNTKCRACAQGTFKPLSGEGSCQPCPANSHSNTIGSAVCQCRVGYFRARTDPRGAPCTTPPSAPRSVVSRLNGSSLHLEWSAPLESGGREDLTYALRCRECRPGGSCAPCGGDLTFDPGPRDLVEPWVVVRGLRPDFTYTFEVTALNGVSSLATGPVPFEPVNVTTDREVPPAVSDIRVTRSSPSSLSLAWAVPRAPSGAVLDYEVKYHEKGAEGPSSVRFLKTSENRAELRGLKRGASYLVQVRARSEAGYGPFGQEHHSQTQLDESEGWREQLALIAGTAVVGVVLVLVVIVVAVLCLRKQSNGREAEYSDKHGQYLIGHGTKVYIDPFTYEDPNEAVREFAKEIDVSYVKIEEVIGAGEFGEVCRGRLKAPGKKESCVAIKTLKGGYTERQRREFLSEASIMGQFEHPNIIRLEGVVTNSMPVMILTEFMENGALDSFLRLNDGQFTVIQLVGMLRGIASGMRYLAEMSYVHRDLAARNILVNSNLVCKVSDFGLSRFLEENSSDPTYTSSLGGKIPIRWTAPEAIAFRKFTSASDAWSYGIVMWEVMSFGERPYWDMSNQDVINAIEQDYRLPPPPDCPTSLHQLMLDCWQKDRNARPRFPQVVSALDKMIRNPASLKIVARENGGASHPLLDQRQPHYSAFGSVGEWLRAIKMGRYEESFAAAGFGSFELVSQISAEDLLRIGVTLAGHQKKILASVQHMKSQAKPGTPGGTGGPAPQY

[15] = target: T4, Ephrin type-B receptor 4 (Homo sapiens); details: at 1 µM
[16] = target: Receptor tyrosine-protein kinase erbB-2 (Homo sapiens) (UniProt P04626); details: at 0.1 µM
[17] = target: Receptor tyrosine-protein kinase erbB-2 (Homo sapiens) (UniProt P04626); details: at 1 µM
[18] = target: Receptor tyrosine-protein kinase erbB-4 (Homo sapiens) (UniProt Q15303); details: at 0.1 µM
[19] = target: Receptor tyrosine-protein kinase erbB-4 (Homo sapiens) (UniProt Q15303); details: at 1 µM
[20] = target: Tyrosine-protein kinase Fer (Homo sapiens) (UniProt P16591); details: at 0.1 µM;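 further: reported figures are averaged percent inhibition of FER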
Tyrosine-protein kinase Fer (Homo sapiens), sequence (P16591 whole entry, looked up): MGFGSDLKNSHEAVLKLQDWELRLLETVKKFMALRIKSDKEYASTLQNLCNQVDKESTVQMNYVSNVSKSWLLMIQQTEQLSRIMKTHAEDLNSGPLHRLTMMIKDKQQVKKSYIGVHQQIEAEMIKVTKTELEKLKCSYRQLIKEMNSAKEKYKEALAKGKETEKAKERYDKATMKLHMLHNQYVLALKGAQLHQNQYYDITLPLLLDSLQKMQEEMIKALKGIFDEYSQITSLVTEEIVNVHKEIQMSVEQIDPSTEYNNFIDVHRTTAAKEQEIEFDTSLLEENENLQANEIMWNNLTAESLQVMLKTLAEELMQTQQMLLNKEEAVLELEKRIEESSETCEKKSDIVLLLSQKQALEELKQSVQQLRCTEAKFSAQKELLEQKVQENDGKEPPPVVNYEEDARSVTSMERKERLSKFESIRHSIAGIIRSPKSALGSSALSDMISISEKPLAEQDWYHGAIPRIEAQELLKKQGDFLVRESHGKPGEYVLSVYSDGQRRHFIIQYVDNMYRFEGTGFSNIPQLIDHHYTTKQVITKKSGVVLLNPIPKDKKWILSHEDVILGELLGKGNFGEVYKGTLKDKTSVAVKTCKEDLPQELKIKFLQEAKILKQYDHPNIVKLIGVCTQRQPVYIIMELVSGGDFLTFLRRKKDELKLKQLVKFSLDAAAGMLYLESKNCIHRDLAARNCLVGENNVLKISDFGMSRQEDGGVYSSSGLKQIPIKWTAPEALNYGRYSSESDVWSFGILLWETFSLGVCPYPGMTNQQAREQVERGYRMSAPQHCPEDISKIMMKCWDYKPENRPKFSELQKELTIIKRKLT

Epidermal growth factor receptor (Homo sapiens), P00533 [T790M], sequence (P00533 whole entry T790M): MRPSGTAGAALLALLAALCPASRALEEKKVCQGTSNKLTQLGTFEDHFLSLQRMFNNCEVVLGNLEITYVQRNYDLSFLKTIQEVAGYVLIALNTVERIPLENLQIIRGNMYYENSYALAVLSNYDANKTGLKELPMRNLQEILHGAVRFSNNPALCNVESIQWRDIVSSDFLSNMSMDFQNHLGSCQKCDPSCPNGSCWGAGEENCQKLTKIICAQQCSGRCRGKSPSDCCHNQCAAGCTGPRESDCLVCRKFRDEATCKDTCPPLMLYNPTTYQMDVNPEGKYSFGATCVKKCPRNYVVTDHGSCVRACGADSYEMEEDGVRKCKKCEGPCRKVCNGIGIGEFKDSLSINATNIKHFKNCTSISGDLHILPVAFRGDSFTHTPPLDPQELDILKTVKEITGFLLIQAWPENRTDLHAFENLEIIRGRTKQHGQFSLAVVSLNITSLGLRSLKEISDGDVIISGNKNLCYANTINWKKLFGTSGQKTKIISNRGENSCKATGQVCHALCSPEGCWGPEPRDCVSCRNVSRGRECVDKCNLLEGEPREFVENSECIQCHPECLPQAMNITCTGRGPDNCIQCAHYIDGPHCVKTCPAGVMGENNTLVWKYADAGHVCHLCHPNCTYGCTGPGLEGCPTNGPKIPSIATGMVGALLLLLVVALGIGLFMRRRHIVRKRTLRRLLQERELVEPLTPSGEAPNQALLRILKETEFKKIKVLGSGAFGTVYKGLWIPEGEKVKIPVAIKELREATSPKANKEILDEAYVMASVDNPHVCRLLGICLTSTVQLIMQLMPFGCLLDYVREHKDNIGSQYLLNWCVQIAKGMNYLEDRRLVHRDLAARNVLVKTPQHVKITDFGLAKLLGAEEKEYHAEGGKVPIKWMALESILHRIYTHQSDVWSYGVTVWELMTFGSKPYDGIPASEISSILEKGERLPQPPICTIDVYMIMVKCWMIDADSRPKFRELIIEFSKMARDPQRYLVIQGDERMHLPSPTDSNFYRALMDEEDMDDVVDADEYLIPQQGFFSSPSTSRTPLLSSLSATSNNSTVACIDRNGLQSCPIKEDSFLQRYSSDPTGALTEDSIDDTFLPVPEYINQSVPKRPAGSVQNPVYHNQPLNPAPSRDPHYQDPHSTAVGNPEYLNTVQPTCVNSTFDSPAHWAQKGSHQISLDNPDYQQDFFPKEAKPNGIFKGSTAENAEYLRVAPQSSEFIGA
Epidermal growth factor receptor (Homo sapiens), P00533 [L858R,T790M], sequence (P00533 whole entry T790M/L858R, looked up): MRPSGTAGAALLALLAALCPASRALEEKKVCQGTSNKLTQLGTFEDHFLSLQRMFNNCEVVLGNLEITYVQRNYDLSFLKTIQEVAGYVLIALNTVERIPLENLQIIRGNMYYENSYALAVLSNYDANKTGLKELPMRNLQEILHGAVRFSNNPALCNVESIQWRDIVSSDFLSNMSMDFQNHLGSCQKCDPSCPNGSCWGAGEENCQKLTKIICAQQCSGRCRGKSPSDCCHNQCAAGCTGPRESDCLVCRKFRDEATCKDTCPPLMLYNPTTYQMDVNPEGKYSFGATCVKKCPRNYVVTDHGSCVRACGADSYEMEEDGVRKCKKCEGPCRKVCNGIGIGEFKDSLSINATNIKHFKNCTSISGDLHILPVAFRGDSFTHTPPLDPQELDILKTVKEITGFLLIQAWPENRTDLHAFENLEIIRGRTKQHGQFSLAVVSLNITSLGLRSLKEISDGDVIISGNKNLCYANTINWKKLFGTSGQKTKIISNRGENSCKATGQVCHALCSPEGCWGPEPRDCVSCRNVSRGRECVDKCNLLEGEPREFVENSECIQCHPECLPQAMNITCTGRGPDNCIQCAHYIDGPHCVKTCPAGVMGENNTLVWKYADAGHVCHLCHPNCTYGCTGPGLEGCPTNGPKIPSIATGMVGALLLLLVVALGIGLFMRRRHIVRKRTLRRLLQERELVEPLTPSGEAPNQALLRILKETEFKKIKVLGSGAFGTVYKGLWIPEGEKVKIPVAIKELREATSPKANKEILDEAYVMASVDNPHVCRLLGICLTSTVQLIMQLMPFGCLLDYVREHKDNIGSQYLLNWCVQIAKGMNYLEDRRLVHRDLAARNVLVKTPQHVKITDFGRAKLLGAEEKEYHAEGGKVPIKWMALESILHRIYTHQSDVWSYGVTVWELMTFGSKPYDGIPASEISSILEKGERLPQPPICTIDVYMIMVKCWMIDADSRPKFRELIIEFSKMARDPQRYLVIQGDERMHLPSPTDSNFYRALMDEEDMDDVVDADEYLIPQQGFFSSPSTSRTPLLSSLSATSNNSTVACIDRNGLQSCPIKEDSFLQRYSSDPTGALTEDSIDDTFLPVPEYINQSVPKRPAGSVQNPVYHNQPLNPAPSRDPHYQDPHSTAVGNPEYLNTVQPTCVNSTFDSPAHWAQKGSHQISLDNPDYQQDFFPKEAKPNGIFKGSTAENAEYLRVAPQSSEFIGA

SMILES	inhibition [1]	inhibition [2]	inhibition [3]	inhibition [4]	inhibition [5]	inhibition [6]	inhibition [7]	inhibition [8]	inhibition [9]	inhibition [10]	inhibition [11]	inhibition [12]	inhibition [13]	inhibition [14]	inhibition [15]	inhibition [16]	inhibition [17]	inhibition [18]	inhibition [19]	inhibition [20]
Nc1nonc1-c1nc2cnccc2n1C1CC1	0.41% and 1.8%	0.14% and 3.74%	5.5% and 7.11%	1.3% and -6.99%	0.04% and -7.28%	3.71% and -1.91%	3.7% and -1.81%	6.99% and 5.79%	5.96% and 2.69%	10.5% and 2.91%	14.2% and 3.79%	5.08% and 1.12%	6.13% and -2.08%	2.51% and -2.43%	1.45% and -3.41%	1.64% and 0.4%	-1.67% and -0.01%	1.55% and 2.22%	6.98% and 0.35%	2% and 1.26%
CN1CCC(C(=O)Nc2n[nH]c3nc(-c4ccc(O)cc4)c(Br)cc23)CC1	2.93% and 1.04%	-0.55% and -2.98%	1.4% and -0.59%	-3.15% and 0%	-2.77% and -1.38%	-0.96% and 1.14%	-1.23% and 3.96%	7.94% and 4.03%	10.9% and 9.16%	2.8% and -0.98%	8.11% and 8.66%	1.14% and 1.43%	1.83% and 4.59%	-1.77% and 1.07%	-1.46% and 4.54%	6.86% and 3.66%	7.03% and 4.93%	6.26% and 5.04%	8.49% and 8.92%	4.47% and -1.58%
COc1cc(N2CCN(C(C)C)CC2)ccc1Nc1nc(Nc2cccc(F)c2C(=O)O)c2cc[nH]c2n1	24.9%	9.68%	48.9%	0.65%	-0.38%	2.98%	6.01%	8.47%	11.2%	9.96%	12.6%	3.69%	6.24%	2.82%	2.84%	3.72%	5.93%	11.7%	11.2%	32.5%
COc1cccc(Nc2nccc(-c3cnn4ncccc34)n2)c1	1.13%	4.75%	9.99%	1.1%	12.2%	4.37%	8.81%	9.73%	36.6%	9.43%	36%	1.65%	-3.88%	2.75%	16.1%	-0.16%	1.64%	8.21%	3.05%	9.45%
CC1=C(C(=O)Nc2ccc3[nH]ncc3c2)C(c2ccc(F)cc2)N=C(c2ccc(C(F)(F)F)nc2)N1 (stereo not given)	0.81%	4.44%	-0.48%	-1.16%	-0.31%	3.49%	3.54%	5.75%	6.21%	8.47%	8.11%	3.81%	2.31%	1.15%	2.78%	1.68%	3.01%	7.98%	11.7%	0.93%
NS(=O)(=O)c1ccc(N/N=C2\C(=O)Nc3cccc(CCc4ccncc4)c32)cc1	0.76%	-0.13%	1.83%	-2.9%	-1.98%	0.59%	0.71%	3.79%	5.47%	4.47%	5.15%	2.41%	2.85%	1.21%	0.87%	-0.81%	3.74%	4.66%	8.01%	4.04%
